Activity calls are given as the source filed them.
How the values were obtained:
[1] = tested on: Plasmodium falciparum Sir2 (PF13_0152, Sir2A); test: Plasmodium falciparum Sir2A binding compounds – biochemical, small-molecule microarray, 635 nm fluorescence, primary screen (AID 1098); settings: fluorescence 635 nm, higher = more signal;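 also: score merges spot fluorescence intensity with its signal-to-noise ratio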
[2] = probe aDKK1 binding to arrayed compounds – biochemical, biotinylated probe, 635/667 nm fluorescence, primary screen (AID 1099); settings: small-molecule microarray, higher = more signal;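 also: score merges 667nm spot fluorescence with signal to noise across triplicate slides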
[3] = probe aCHRDL2 binding to arrayed compounds – biochemical, biotinylated probe, 635/667 nm fluorescence, primary screen (AID 1100); settings: small-molecule microarray, higher = more signal
[4] = change in splice reporter luminescence, either direction, cell-based, HEK293, spliceosome inhibition project, primary screen (AID 1101); settings: HEK293 splicing luciferase reporter, 24 h, higher = more signal, called active from +8 up or from −8 down;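 also: HEK293 cells carrying a splicing-competent luciferase reporter gene; test concentration not given here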
[5] = target: Fibroblast growth factor 10 (Homo sapiens) (UniProt O15520); test: compounds binding fibroblast growth factor 10 – biochemical, small-molecule microarray, 635 nm fluorescence, primary screen (AID 1102); settings: FGF10 binding, fluorescence 635 nm, higher = more signal
Fibroblast growth factor 10 (Homo sapiens), sequence (O15520 whole entry, looked up): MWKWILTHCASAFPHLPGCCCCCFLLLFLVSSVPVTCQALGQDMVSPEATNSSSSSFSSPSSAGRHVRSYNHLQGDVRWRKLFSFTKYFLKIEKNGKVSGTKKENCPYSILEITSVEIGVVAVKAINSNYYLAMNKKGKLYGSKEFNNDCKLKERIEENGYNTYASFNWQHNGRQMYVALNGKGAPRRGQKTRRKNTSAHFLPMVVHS

[6] = tested on: glycogen synthase kinase-3 (GSK3A per assay name; protocol says GSK3B); test: compounds binding glycogen synthase kinase-3 – biochemical, small-molecule microarray, 635 nm fluorescence, GSK3A, primary screen (AID 1103); settings: fluorescence 635 nm, higher = more signal; also: the record names both GSK3A and GSK3B
[7] = target: Epidermal growth factor receptor (Homo sapiens) (UniProt P00533); test: compounds binding epidermal growth factor receptor – biochemical, small-molecule microarray, 635 nm fluorescence, primary screen (AID 1104); settings: EGFR binding, higher = more signal;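 also: score merges 667 nm emission intensity with spot signal to noise over triplicate slides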
Epidermal growth factor receptor (Homo sapiens), sequence (P00533 whole entry, looked up): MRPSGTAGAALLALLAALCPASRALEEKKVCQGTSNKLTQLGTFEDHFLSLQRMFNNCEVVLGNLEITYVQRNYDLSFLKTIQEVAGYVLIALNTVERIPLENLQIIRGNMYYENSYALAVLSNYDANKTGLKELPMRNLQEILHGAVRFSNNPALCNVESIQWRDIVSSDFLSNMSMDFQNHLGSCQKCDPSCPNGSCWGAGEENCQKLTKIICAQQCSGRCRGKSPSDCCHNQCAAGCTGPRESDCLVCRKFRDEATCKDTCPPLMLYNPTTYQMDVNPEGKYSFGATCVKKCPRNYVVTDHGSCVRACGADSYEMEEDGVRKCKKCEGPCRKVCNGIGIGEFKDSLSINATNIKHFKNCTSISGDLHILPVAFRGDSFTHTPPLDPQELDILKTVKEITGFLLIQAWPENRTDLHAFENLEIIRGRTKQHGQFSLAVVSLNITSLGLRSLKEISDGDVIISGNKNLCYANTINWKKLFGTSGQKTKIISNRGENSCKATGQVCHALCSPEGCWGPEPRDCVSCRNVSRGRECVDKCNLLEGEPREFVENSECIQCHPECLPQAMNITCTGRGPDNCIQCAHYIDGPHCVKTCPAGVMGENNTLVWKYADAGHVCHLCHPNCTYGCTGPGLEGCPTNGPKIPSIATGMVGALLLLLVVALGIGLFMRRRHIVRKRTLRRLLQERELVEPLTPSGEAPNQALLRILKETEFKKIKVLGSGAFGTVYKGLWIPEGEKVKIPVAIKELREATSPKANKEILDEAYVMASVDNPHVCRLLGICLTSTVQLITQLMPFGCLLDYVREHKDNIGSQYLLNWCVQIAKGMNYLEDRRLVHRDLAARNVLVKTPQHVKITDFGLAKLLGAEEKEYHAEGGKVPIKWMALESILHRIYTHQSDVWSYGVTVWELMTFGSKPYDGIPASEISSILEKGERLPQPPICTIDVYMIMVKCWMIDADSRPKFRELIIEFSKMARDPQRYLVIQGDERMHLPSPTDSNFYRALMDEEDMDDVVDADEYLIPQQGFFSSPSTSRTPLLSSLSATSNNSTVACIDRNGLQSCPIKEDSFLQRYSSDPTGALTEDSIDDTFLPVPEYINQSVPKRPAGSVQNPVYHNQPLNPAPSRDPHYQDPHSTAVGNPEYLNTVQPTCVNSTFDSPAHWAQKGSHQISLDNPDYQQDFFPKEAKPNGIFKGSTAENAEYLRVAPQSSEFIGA

[8] = target: Follistatin-related protein 3 (Homo sapiens) (UniProt O95633); test: compounds binding follistatin-related protein 3 – biochemical, small-molecule microarray, 635 nm fluorescence, primary screen (AID 1105); settings: FSTL3 binding, higher = more signal;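 also: score merges emission near 667 nm and signal to noise per printed spot across three slides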
Follistatin-related protein 3 (Homo sapiens), sequence (O95633 whole entry, looked up): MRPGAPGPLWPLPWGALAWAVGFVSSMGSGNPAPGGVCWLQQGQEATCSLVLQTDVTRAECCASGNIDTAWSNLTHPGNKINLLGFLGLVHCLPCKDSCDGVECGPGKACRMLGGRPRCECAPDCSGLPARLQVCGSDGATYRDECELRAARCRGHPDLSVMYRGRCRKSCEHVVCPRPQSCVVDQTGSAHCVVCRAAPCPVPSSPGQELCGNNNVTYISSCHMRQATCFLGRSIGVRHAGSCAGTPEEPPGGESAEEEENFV

[9] = target: Dickkopf-related protein 1 (Homo sapiens) (UniProt O94907); test: small molecules binding DKK1 protein – biochemical, small-molecule microarray, 635 nm fluorescence scan, primary screen (AID 1106); settings: higher = more signal;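 also: score merges emission near 667 nm with signal to noise over three replicate slides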
Dickkopf-related protein 1 (Homo sapiens), sequence (O94907 whole entry, looked up): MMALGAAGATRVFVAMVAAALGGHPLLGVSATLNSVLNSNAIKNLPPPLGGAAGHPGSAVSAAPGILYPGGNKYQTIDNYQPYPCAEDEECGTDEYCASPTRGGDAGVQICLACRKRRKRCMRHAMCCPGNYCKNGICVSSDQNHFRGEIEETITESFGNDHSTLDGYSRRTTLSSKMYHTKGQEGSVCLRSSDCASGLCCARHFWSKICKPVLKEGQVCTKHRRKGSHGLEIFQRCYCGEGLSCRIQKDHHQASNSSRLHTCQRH

[10] = tested on: Inhibin beta A chain (activin A); test: small molecules binding activin A – biochemical, small-molecule microarray, 635 nm fluorescence scan, primary screen (AID 1107); settings: INHBA, higher = more signal;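 also: mouse activin A protein probed at 4.33 µg/mL on printed slides; score merges bound-protein fluorescence near 667 nm with spot signal-to-noise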
[11] = tested on: Human papillomavirus type 1a protein E7 (residues 44-93); test: small molecules binding HPV E7 44-93 – biochemical, small-molecule microarray, residues 44-93, 635 nm fluorescence, primary screen (AID 1108); settings: fluorescence 635 nm, higher = more signal;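 also: E7 fragment applied at 1 µg/mL in TBST for 1 h at 4 C; score combines spot fluorescence with its signal to noise ratio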
[12] = hepatitis C replication reporter changes, two-sided – Huh7 cells, luciferase reporter, HCV replication inhibitor project, primary screen (AID 1109); settings: Huh7 HCV replicon luciferase reporter, 48 h; higher = more signal;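 also: huh7 hepatoma cells harbouring a luciferase neomycin HCV replicon reporter; luciferase luminescence as measure of HCV replicon replication; test concentration not given here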
[13] = target: Left-right determination factor 2 (Homo sapiens) (UniProt O00292); test: small molecules binding LEFTY2 protein – biochemical, small-molecule microarray, 635 nm fluorescence scan, primary screen (AID 1110); settings: higher = more signal
Left-right determination factor 2 (Homo sapiens), sequence (O00292 whole entry, looked up): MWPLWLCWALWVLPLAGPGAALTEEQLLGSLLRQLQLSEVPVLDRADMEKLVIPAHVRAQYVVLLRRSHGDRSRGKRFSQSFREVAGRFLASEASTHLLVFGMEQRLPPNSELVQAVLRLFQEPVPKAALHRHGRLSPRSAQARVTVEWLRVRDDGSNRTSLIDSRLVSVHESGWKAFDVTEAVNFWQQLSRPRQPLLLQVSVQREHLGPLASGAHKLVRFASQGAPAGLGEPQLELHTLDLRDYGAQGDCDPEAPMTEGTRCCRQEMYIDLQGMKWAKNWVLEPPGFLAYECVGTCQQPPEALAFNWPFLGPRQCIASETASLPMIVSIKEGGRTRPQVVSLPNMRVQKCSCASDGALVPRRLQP

[14] = target: Calmodulin-1 (Homo sapiens) (UniProt P0DP23); test: small molecules binding calmodulin-1 with EGTA – biochemical, small-molecule microarray, Cy5-labelled CALM1, profiling panel (AID 1111); settings: Cy5-CALM1 binding fluorescence, higher = more signal;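 also: labelled calmodulin applied in Tris saline Tween buffer holding calcium plus EGTA and DTT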
[15] = target: Calmodulin-1 (Homo sapiens) (UniProt P0DP23); test: small molecules binding Ca-loaded calmodulin-1 – biochemical, small-molecule microarray, Cy5-labelled CALM1, plus calcium, artefact control for SMM control-protein annotation, profiling panel (AID 1112); settings: Cy5-CALM1 binding fluorescence, higher = more signal;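 also: score merges spot fluorescence with signal to noise from triplicate slides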
[16] = probe aWnt5a binding to arrayed compounds – biochemical, biotinylated probe, 635/667 nm fluorescence, primary screen (AID 1113); settings: small-molecule microarray, higher = more signal;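 also: score merges 667 nm fluorescence intensity with signal-to-noise per printed feature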
[17] = probe aShh binding to arrayed compounds – biochemical, biotinylated probe, 635/667 nm fluorescence, primary screen (AID 1114); settings: small-molecule microarray, higher = more signal;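 also: probe is biotin-labelled aShh protein from a stem cell growth factor screen; measures binding of labelled protein to compounds printed on the slide; score merges feature fluorescence at 667 nm with signal-to-noise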
[18] = probe aNog binding to arrayed compounds – biochemical, biotinylated probe, 635/667 nm fluorescence, primary screen (AID 1115); settings: small-molecule microarray, higher = more signal;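 also: probe is biotinylated aNog protein used at 0.15 µg/mL for 1 h at 4 C; z-score combines 667 nm fluorescence of each spot with its signal to noise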
[19] = target: Torsin-1A-interacting protein 1 (Homo sapiens) (UniProt Q5JTV8); test: compound microarray binding of lysate hLAP1 – cell lysate, small-molecule microarray, COS7 lysate, 635/667 nm fluorescence, primary screen (AID 1116); settings: 635 nm fluorescence, higher = more signal
Torsin-1A-interacting protein 1 (Homo sapiens), sequence (Q5JTV8 whole entry, looked up): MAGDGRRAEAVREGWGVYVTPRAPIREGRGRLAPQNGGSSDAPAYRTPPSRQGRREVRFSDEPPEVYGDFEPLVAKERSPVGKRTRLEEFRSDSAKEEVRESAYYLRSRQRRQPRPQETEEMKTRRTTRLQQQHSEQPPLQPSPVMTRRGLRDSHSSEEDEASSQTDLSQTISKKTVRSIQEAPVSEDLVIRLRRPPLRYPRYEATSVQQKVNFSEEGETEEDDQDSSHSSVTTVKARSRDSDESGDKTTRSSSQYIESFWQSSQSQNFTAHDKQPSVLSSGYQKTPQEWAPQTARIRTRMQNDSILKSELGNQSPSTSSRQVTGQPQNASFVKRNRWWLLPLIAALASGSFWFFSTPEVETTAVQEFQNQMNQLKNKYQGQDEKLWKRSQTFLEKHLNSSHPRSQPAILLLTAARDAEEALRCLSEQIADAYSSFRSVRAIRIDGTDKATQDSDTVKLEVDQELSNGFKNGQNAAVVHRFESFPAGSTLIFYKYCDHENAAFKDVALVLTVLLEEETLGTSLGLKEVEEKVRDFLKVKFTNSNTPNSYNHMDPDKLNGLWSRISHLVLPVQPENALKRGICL

[20] = target: Alpha-bungarotoxin (Bungarus multicinctus) (UniProt P60615); test: compounds binding labelled alpha-BTX control protein – biochemical, small-molecule microarray, Alexa647 label, 635/667 nm fluorescence, artefact control for SMM control protein annotation, profiling panel (AID 1117); settings: alpha-BTX-A647 binding fluorescence, higher = more signal
Alpha-bungarotoxin (Bungarus multicinctus), sequence (P60615 whole entry, looked up): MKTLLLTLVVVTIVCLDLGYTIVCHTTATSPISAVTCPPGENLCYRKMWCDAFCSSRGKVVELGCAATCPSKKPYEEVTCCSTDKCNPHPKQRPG

## O=C1C2C=CC(C(O)c3ccccc3)N(n3cnnc3)C2C(=O)N1Cc1ccccc1 (stereo not given)
[1]
  composite z-score: 0.0854
[2]
  composite z-score: 0.446
[3]
  composite z-score: 0.908
[4]
  z-score: -0.524 (inactive)
[5]
  composite z-score: 0.0573
[6]
  composite z-score: -0.279
[7]
  composite z-score: 0.392
[8]
  composite z-score: -0.117
[9]
  composite z-score: -0.433
[10]
  composite z-score: 1.46
[11]
  composite z-score: -0.447
[12]
  z-score: 0.573
[13]
  composite z-score: -0.237
[14]
  composite z-score: 0.206
[15]
  composite z-score: -0.372
[16]
  composite z-score: 0.0357
[17]
  composite z-score: -0.0594
[18]
  composite z-score: 0.319
[19]
  composite z-score: 0.327
[20]
  composite z-score: 0.449

## O=C(CS)NCCCCCCNC(=O)[C@@H]1C[C@@H]2C(=O)N[C@@H](Cc3ccccc3)C(=O)N2[C@@H]1c1ccc(O)cc1
[1]
  composite z-score: 1.6
[2]
  composite z-score: -0.0356
[3]
  composite z-score: 0.307
[4]
  z-score: -0.376 (inactive)
[5]
  composite z-score: 1.03
[6]
  composite z-score: 1.32
[7]
  composite z-score: 0.411
[8]
  composite z-score: 1.19
[9]
  composite z-score: 1.18
[10]
  composite z-score: 0.617
[11]
  composite z-score: 1.45
[12]
  z-score: -0.144
[13]
  composite z-score: 0.621
[14]
  composite z-score: 2.31
[15]
  composite z-score: -0.23
[16]
  composite z-score: 0.0179
[17]
  composite z-score: -0.177
[18]
  composite z-score: -0.443
[19]
  composite z-score: 1
[20]
  composite z-score: 1.7

## C=CCC(OC(C)=O)[C@@H]1[C@@H](N(Cc2ccc(-c3ccccc3)cc2)C(=O)c2ccc(C)cc2)c2cc(OCCCO)ccc2N1C(=O)c1ccc(-c2ccccc2)cc1 (stereo not given in full)
[1]
  composite z-score: -0.151
[2]
  composite z-score: 0.434
[3]
  composite z-score: 0.536
[4]
  z-score: -2.28 (inactive)
[5]
  composite z-score: 0.104
[6]
  composite z-score: -0.176
[7]
  composite z-score: -0.0222
[8]
  composite z-score: -0.023
[9]
  composite z-score: -0.0546
[10]
  composite z-score: 1.42
[11]
  composite z-score: -0.0852
[12]
  z-score: -0.13
[13]
  composite z-score: 0.181
[14]
  composite z-score: 0.218
[15]
  composite z-score: 1.22
[16]
  composite z-score: -0.101
[17]
  composite z-score: 0.0611
[18]
  composite z-score: 0.15
[19]
  composite z-score: 0.116
[20]
  composite z-score: 0.523

## CCCC=C(CCC)[C@@H](NS(=O)(=O)c1ccc(-c2ccccc2)cc1)c1ccc(C(=O)OC)cc1
[1]
  composite z-score: -0.127
[2]
  composite z-score: 0.224
[3]
  composite z-score: 0.516
[4]
  z-score: -2.72 (inactive)
[5]
  composite z-score: -0.632
[6]
  composite z-score: -0.84
[7]
  composite z-score: -0.243
[8]
  composite z-score: -0.875
[9]
  composite z-score: -0.422
[10]
  composite z-score: 0.573
[11]
  composite z-score: 0.17
[12]
  z-score: -1.35
[13]
  composite z-score: 0.0185
[14]
  composite z-score: 0.601
[15]
  composite z-score: 0.581
[16]
  composite z-score: -0.104
[17]
  composite z-score: 0.0796
[18]
  composite z-score: 0.119
[19]
  composite z-score: 0.756
[20]
  composite z-score: -0.214

## CCOC(=O)C1=CC[C@@H](c2ccccc2)N(S(=O)(=O)c2ccc(C)cc2)[C@H]1C
[1]
  composite z-score: 1.09
[2]
  composite z-score: 0.821
[3]
  composite z-score: 0.567
[4]
  z-score: -0.993 (inactive)
[5]
  composite z-score: 1.4
[6]
  composite z-score: 0.312
[7]
  composite z-score: 1.02
[8]
  composite z-score: 1.38
[9]
  composite z-score: 0.635
[10]
  composite z-score: 0.258
[11]
  composite z-score: 1.47
[12]
  z-score: -2.88
[13]
  composite z-score: 0.902
[14]
  composite z-score: 0.764
[15]
  composite z-score: 0.665
[16]
  composite z-score: 0.101
[17]
  composite z-score: -0.214
[18]
  composite z-score: 0.787
[19]
  composite z-score: 0.682
[20]
  composite z-score: 1.74

— PubChem BioAssay
